Data as given in PubChem BioAssay (NCATS).
Some of the results follow. Entries that show only a call come without a potency. Inconclusive results are not listed. Activity calls are given as the source filed them. Calls follow the shape of the full dose curve.
Potency is read from the fitted curve at half-maximal effect.

These compounds were tested against Furin (Homo sapiens) (UniProt P09958) (assay: Selectivity profile for inhibitors of NSP2Pro chikungunya virus (CHIKV): Human furin counterscreen (AID 1964102)). Conditions: Recombinant human furin enzymatic counterscreen, fluorogenic substrate; series mostly up to 50.6 µM.
Furin (Homo sapiens), sequence (P09958 whole entry, looked up): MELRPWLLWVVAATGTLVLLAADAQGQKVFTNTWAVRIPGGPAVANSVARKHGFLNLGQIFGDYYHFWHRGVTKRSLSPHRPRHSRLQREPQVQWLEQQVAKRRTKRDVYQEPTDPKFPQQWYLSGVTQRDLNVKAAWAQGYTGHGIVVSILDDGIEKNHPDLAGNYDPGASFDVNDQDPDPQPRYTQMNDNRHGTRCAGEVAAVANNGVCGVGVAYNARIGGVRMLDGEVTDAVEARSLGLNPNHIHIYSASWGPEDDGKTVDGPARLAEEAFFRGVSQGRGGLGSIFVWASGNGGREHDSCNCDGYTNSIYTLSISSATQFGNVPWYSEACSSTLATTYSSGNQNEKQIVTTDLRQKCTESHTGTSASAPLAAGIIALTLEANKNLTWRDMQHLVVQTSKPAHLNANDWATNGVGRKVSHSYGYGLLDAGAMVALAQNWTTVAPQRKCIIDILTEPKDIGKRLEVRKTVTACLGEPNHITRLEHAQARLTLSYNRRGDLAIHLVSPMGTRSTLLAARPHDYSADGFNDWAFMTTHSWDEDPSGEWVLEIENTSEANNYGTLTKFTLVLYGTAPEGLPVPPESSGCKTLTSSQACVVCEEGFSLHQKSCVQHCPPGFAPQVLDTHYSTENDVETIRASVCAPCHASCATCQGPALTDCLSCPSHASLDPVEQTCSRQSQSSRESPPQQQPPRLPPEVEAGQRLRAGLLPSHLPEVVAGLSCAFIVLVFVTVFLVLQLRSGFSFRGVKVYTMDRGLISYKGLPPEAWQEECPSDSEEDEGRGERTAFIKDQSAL
Description: PI: Natalia J. Martinez Ph.D.
National Center for Advancing Translational Sciences (NCATS),
National Institute of Health (NIH), Rockville, Maryland
Chikungunya virus (CHIKV) is a mosquito-borne RNA virus that has emerged as one of the most important global arboviral threats in the last decade. Although the first CHIKV vaccine has recently been FDA approved for use in healthy adults at increased risk, to date, there are no available antiviral drugs for CHIKV infection. CHIKV nsP2 protease plays a crucial role in the processing of the viral polypeptide precursor to release enzymes required for viral replication, thus making it a promising drug target for antiviral discovery. Here, we established a high-throughput pipeline to identify small molecule inhibitors of nsP2 proteolytic activity. The pipeline is composed of a suite of 1,536-well in vitro assays to support quantitative high-throughput (qHTS) screening campaigns. Specifically, we developed a fluorescence resonance energy transfer (FRET)-based assay using a fluorogenic peptide substrate encompassing an endogenous cleavage site and purified recombinant protease domain (nsP2pro). Using this assay, we interrogated ~37,000 small molecules, including those in drug repurposing libraries as well as chemically diverse and medicinal chemistry-friendly compounds. Hits were selected for follow-up validation against full-length nsP2 and an additional peptide. FRET-based 1,536-well assays for papain, hepatitis C virus NS3-4A, and human furin proteases were implemented to characterize compound selectivity. […] Novel compounds were identified to be potential nsP2 inhibitors and molecular docking analyses were performed to explain the binding mode of selected hits. In vitro antiviral activity was evaluated for a subset of compounds using a high-throughput CHIKV infection assay. To our knowledge, the pipeline presented here is unprecedented for CHIKV antiviral discovery research.
PROTOCOL TABLE (as described by Inglese J, Shamu CE and Guy RK. 2007)
SEQUENCE No. (e.g., 1, 2, 3, etc.); […] (e.g., Cells, Incubation, Reagent, etc.); VALUE; DESCRIPTION.
1; Enzyme; 2 uL; 1,536-well solid-bottom, black plate (Greiner Bio One).
2; Compounds; 20 nL; Echo 655 acoustic dispenser (Beckman Coulter).
3; Incubation; 15 min; room temperature in the dark.
4: Reagent; 2 uL; pERTKR-AMC.
5; Detection; Fluorescence; time 0, Viewlux microplate reader (PerkinElmer) 355 nm excitation, 460 nm emission
6; Incubation; 15 min; room temperature
7; Detection; Fluorescence; time 15; ViewLux microplate reader (PerkinElmer), 355 nm excitation, 460 nm emission.
NOTES (numbers refer to sequence numbers above).
1. Two micro-liter of furin enzyme solution (40 nM final concentration) in assay buffer (20 mM Tris-HCl pH 8.0, 150 mM NaCl, with 0.01% Tween 20) were dispensed into a 1,536-well solid-bottom black plate (Greiner Bio One) using the Kalypsys Pintool Station.
2. Twenty nano-liter of compounds, positive control Aprotinin (50 uM final concentration), or neutral control DMSO were transferred to the assay plates. Compounds in counterscreen assays were tested at 11 concentrations, 1:3 dilution points from 25 uM to 0.42 nM.
3. The assay plates were incubated in the dark for 15 min.
4. After incubation, 2 uL of 0.625 uM pERTKR-AMC substrate in assay buffer for the Furin assay was added using the Kalypsys Pintool Station.
5-7. Plates were immediately read at time 0 then covered with stainless steel gasket lids and incubated for 15 min at room temperature in the dark. Fluorescence intensity in the assay plates were again read after incubation using the ViewLux imager equipped with AMC fluorescence optics. The change in fluorescence intensity over the 15-min reaction period was normalized against DMSO and inhibitor controls as described below.
Inglese J, Shamu CE and Guy RK, Reporting data from high throughput screening of small molecule libraries, Nature Chemical Biology, 2007, 3(8): 438-441. doi.org/10.1038/nchembio0807-438.
In the case of `COC([CH2][Hg])CNC(=O)c1ccccc1OCC(=O)O` (stereo not drawn), the Potency is reported as 2060 nM (active). With `Cc1c(S(=O)(=O)O)oc2c1C(=O)C(=O)c1c-2ccc2c1CCCC2(C)C` the Potency was “inactive”. With `C=CC(=O)c1ccc2ccccc2c1` the Potency was “inactive”. For `O=C(O)c1cccc(-n2[nH]c(-c3ccccc3)cc2=O)c1`, the Potency was “inactive”. For `CCOc1ccc(NC(=O)c2c(NC(=O)Cc3ccccc3)sc3c2CCCCC3)cc1`, the Potency was “inactive”. For `CC1=C(/C=C/C(C)=C/C=C/C(C)=C/C=C/C=C(C)/C=C/C=C(C)/C=C/C2=C(C)CCCC2(C)C)C(C)(C)CCC1`, the Potency was “inactive”. In the case of `CCOc1ccc(N(Cc2ccccc2)C(=O)c2nc(S(C)(=O)=O)ncc2Cl)cc1`, the Potency is reported as “inactive”. `C[C@@H]1O[C@@H](O[C@@H]2[C@@H](O)[C@H](OCCc3ccc(O)c(O)c3)O[C@H](CO[C@@H]3O[C@H](CO)[C@@H](O)[C@H](O)[C@H]3O)[C@H]2OC(=O)/C=C/c2ccc(O)c(O)c2)[C@H](O)[C@H](O)[C@H]1O` was tested, and the Potency was “inactive”. In the case of `Oc1ccc(OC2CCCCO2)cc1` (stereo not drawn), the Potency is reported as “inactive”. With `CCc1ccccc1NC(=O)c1cnn(-c2ccc(F)cc2)c1C1CCNCC1` the Potency was “inactive”. With `CCC(C)C(=O)OC1C(C)C2(O)C(C=C(CO)CC3(O)C(=O)C(C)=CC32)C2C(C)(C)C12OC(=O)C(C)C` (stereo not drawn) the Potency was “inactive”. With `C=Cc1c(C)c2cc3nc(cc4[nH]c(cc5nc(cc1[nH]2)C(C)=C5CCC(=O)O)c(CCC(=O)OC)c4C)[C@@]1(C)C3=CC=C(C(=O)OC)[C@H]1C(=O)OC` the Potency was “inactive”. For `N#CSc1cc(SC#N)c(N)nc1N`, the Potency was “inactive”. For `C[C@@H]1C[C@@H](O)[C@@]23CO[C@]2(CO)C[C@@H](O)CC3[C@@]12CC(c1ccoc1)OC2=O` (stereo partly drawn), the Potency was “inactive”. For `CCOc1ccc(NC(=O)c2c(NC(=O)Cc3ccccc3)sc3c2CCC(C)C3)cc1` (stereo not drawn), the Potency was “inactive”. In the case of `C[C@@H]1[C@H](O)[C@@H]2OC(=O)C3=C2[C@H](CCC3)[C@@]12C[C@@H](c1ccoc1)OC2=O`, the Potency is reported as “inactive”. For `CO[C@]1(NC(=O)CSC(F)F)C(=O)N2C(C(=O)O)=C(CSc3nnnn3CCO)CO[C@H]21`, the Potency was “inactive”. In the case of `CC(=O)N[C@@H](C(=O)O[C@H]1CCC(C)(C)[C@@H]2CCC3=C(COC3=O)[C@@]12C)C(C)C`, the Potency is reported as “inactive”.
